From PubChem BioAssay
Most compounds without a hit are left out; they make up all but 1.4% or so of the library.
E coli Lon inh: inhibits E. coli Lon protease; AID 602123; inhibition, % at 7.94 µM; 0.42% of 360,000 active; purified E. coli Lon protease, fluorescence polarization; P0A9M0; in the data active = inhibition above about 13%, passing the limit was not always enough
Target sequence (P0A9M0 whole entry, looked up): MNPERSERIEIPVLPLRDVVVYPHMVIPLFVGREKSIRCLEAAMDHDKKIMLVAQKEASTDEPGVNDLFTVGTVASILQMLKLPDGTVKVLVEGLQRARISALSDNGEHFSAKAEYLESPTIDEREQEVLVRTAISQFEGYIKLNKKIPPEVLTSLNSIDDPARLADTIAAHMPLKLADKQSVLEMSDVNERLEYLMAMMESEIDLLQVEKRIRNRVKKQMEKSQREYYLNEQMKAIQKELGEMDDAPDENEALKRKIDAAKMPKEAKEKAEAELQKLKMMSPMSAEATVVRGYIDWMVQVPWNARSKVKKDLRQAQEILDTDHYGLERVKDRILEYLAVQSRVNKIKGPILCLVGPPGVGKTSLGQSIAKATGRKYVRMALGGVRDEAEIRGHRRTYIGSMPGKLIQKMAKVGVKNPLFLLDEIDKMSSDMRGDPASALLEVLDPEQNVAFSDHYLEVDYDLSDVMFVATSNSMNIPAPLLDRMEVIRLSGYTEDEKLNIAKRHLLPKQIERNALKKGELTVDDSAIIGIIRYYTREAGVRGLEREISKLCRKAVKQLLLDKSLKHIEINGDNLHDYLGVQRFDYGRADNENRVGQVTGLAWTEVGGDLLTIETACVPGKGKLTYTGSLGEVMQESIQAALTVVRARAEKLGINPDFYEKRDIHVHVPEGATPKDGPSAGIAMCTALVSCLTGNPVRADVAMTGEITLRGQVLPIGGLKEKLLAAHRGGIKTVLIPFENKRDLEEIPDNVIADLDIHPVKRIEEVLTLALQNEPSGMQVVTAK
BCLXL inh: blocks human Bcl-xL binding to Bim BH3 peptide. inhibition, % at 10.9 µM. Q07817. AID 2129. 0.7% of 320,000 active. GST-Bcl-xL / FITC-Bim BH3 peptide fluorescence polarization;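 active = inhibition above the mean of all tested compounds plus 3 SD, cutoff set per campaign, cut at about 30% in these data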;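 also: inhibitors lower millipolarization by displacing the labeled peptide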
MCL1-BIM inh: inhibitors of human MCL1 binding to BIM-BH3 peptide; GST-MCL1 / FITC-Bim-BH3 fluorescence polarization; 0.68% of 320,000 active; inhibition, % at 10.9 µM; AID 2057; Q07820;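 active = inhibition above the mean inhibition of all tested compounds plus 3 SD, set per campaign, cut at about 40% in these data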;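 also: higher means more loss of mP so more displacement of Bim peptide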
GLD-1 TGE inh: GLD-1-TGE RNA interaction inhibition (C. elegans). purified GLD-1 + fluorescein TGE RNA, fluorescence polarization. 0.44% of 320,000 active. Q17339. inhibition, % at 5.96 µM;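 active = percent inhibition above a per-plate cutoff, the plate mean of test compounds plus 3 SD, cut at about 30% in these data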
MEX-5 binding: C. elegans MEX-5 TCR-2 RNA binding activity; 0.38% of 300,000 active; AID 1832; MEX-5/FITC-TCR2 RNA binding, fluorescence polarization; active compounds read low; activity score (negative = inhibition of binding), % at 10 µM; Q9XUB2;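 active = inhibition past about -25% in most replicates, and total fluorescence under double the plate's negative control median, limit read from the data; inconclusive = replicates evenly split on the limit, or fluorescence at least double controls; inactive = too little inhibition in most replicates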
BCLXL inh confirm: counter-screen for MCL1 inhibitors: confirmation of human Bcl-xL inhibitors | 54% of 1,700 active | GST-Bcl-xL / FITC-Bim BH3 peptide FP binding | inhibition, % at 10.9 µM | shares compounds with MCL1-BIM inh;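 active = inhibition above a cutoff equal to the mean inhibition of all tested compounds plus 3 SD, cut at about 30% in these data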
MCL1 inh confirm: MCL1-BIM-BH3 interaction inhibition, confirmation; shares compounds with MCL1-BIM inh; GST-MCL1 / FITC-Bim-BH3 fluorescence polarization; inhibition, % at 10.9 µM; 61% of 1,700 active; AID 2168;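 active = inhibition above the average of all tested compounds plus 3 SD, cut at about 40% in these data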
Hits are given with their value; - = inactive; ? = inconclusive; . = no result shown; + = active, no number; ! = not active in a repeat.

SMILES	E coli Lon inh	BCLXL inh	MCL1-BIM inh	GLD-1 TGE inh	MEX-5 binding	BCLXL inh confirm	MCL1 inh confirm
N#CC(C#N)=Cc1ccc(-c2ccccc2)o1	.	-	-	-	-43	.	.
CN1C(=O)NC(=O)/C(=C\c2ccc([N+](=O)[O-])o2)C1=O	-	39	-	-	-61	.	.
O=c1[nH]c(=S)n(-c2ccccc2Cl)c(O)c1C=NCCN1CCNCC1	-	.	.	.	-	.	.
O=c1[nH]c(=O)n(-c2ccc(F)cc2)c(O)c1/C=C1\C=Nc2ccccc21	-	-	-	-	-37	.	.
COC(=O)C1=C(c2ccc(F)cc2F)C[C@@H]2CC[C@H]1N2C(=O)NCCOc1ccccc1	-	-	119	-	.	-	-
COC(=O)C1=C(c2ccccc2OCc2ccccc2)C[C@@H]2CC[C@H]1N2C(=O)NCc1cccc(C(F)(F)F)c1	-	-	-	-	.	.	.
O=c1[nH]c(=O)n(CC2CCCO2)c(O)c1/C=C1\C=Nc2ccccc21 (centres undefined)	-	-	-	-	-36!	.	.
CCN(CC)c1ccc(/C=C2/C(=O)NC(=O)N(CC3CCCO3)C2=O)cc1 (centres undefined)	-	52	50	-	-	-	-
S=P(NCCSCc1ccccc1)(N1CC1)N1CC1	-	.	.	.	.	.	.
N#CC(C#N)=Cc1ccc(-c2ccccc2F)o1	-	62	100	-	.	123	150
Cc1c(C(=O)C(=O)N2CCC3(CC2)OCCO3)c2ccccc2n1C	-	-	-	-	-	.	.
Cc1ccc2c(c1)NP(=S)(Oc1ccccc1)N2 (centres undefined)	-	.	.	.	.	.	.
N#CC(C#N)=Cc1ccc(O)c(O)c1	-	-	-	-	.	.	.
CCN(CC)C(=O)c1ccc2c(c1)C1C=CCC1C(C(=O)O)N2 (centres undefined)	-	.	.	.	-56	.	.
Cc1ccc2c(c1Cl)NC(C(=O)O)C1CC(Sc3ccccc3[N+](=O)[O-])C(Cl)C21 (centres undefined)	-	-	59	-	-	-	-
COc1ccc(OC)c(N2C(=O)NC(=O)/C(=C\c3ccc([N+](=O)[O-])s3)C2=O)c1	-	-	-	-	-40	.	.
Cc1ccccc1NC(=O)Cc1nc(COC(=O)Cc2ccccc2)cs1	-	152	+	137	.	-	-
CN(C)[C@@H]1C(=O)C(C(N)=O)=C(O)[C@@]2(O)C(=O)C3=C(O)c4c(O)cccc4[C@@](C)(O)C3[C@H](O)C12 (some centres undefined)	-	153	+	77	-	37	87
c1ccc2oc(-c3ccc4c(c3)CNCc3cnnn3-4)cc2c1	-	.	.	.	.	.	.
O=C1NC(=O)N(CC2CCCO2)C(=O)/C1=C/c1cccs1 (centres undefined)	-	-	-	-	-	.	.
Ic1ccccc1CN[C@@H]1C2CCN(CC2)[C@@H]1C(c1ccccc1)c1ccccc1	-	-	-	-	.	.	.
C[C@@H]1CN([C@H](C)CO)C(=O)CCCn2nncc2CO[C@H]1CN(C)C(=O)Oc1ccccc1	-	.	.	.	.	.	.
CN1CCN(c2ncnc3c2cnn3C)CC1	-	39	-	-	.	.	.
CCc1cc2c(N3CCN(C)CC3)ncnc2s1	-	-	-	-	-	.	.
CC(C)C1C(C#N)=C(N)Oc2c1c(=O)oc1ccccc21 (centres undefined)	-	.	.	.	.	.	.
SMILES	E coli Lon inh	BCLXL inh	MCL1-BIM inh	GLD-1 TGE inh	MEX-5 binding	BCLXL inh confirm	MCL1 inh confirm
O=C(O)c1ccc2c(c1)C1C(Cl)C(Sc3ccccc3[N+](=O)[O-])CC1C(c1cccc([N+](=O)[O-])c1)N2 (centres undefined)	-	.	.	.	.	.	.
O=C1NC(=O)N(c2ccccc2)C(=O)/C1=C\c1ccc([N+](=O)[O-])s1	.	-	-	-	.	.	.
CCCCC(=O)N/N=C/c1c(O)n(Cc2ccco2)c(=O)[nH]c1=O	-	-	-	-	-	.	.
O=C(N/N=C/c1c(O)n(Cc2ccco2)c(=O)[nH]c1=O)c1ccccc1O	-	-	-	-	-27	.	.
COC(=O)C1=C(c2ccc(-c3ccccc3)c(F)c2)C[C@@H]2CC[C@H]1N2C(=O)NCc1cc(C)oc1C(F)(F)F	-	-	-	-	.	.	.
CCOc1ccc(-n2c(O)c(C=NCCN(CC)CC)c(=O)[nH]c2=O)cc1	-	-	-	-	-	.	.
COc1ccc2c(c1)NP(=S)(Oc1ccccc1)N2 (centres undefined)	-	50	57	-	-47	56	82
CN1CCc2cc(O)cc3c2[C@H]1Cc1ccc(O)c(O)c1-3	-	-	48	-	-85	54	54
O=C1NC(=S)NC(=O)C1=Cc1ccc(Br)s1	-	-	46	-	-	-	53
COC(=O)C1=C(c2ccc(Cl)c(C(F)(F)F)c2)C[C@@H]2CC[C@H]1N2C(=O)NCc1cc(C)oc1C(F)(F)F	-	-	-	-	.	.	.
CN1C(=O)NC(=O)/C(=C/c2ccc([N+](=O)[O-])o2)C1=O	.	30	-	-	-43	.	.
CCOP(=O)(OCC)C(NC(=O)C(Cl)Cl)C(Cl)(Cl)Cl (centres undefined)	-	-	-	-	-	.	.
Cn1c(O)c(/C=C/C=Nc2ccccc2)c(=O)n(C)c1=S	-	55	-	-	-	.	.
O=c1[nH]c(=S)n(-c2ccccc2F)c(O)c1C=Nc1ccc(N2CCOCC2)cc1	-	-	-	-	-	.	.
CN(C)C1C(=O)C(C(N)=O)=C(O)C2(O)C(=O)C3=C(O)c4c(O)cccc4C(C)(O)C3CC12 (centres undefined)	-	30	62	-	?	-	-
CCN(CC)C(=O)c1ccc2c(c1)C1C(Cl)C(Sc3ccccc3[N+](=O)[O-])CC1C(C(=O)O)N2 (centres undefined)	-	86	95	-	-56	34	-
CCCCC1(CCC)C(=O)NC(=S)NC1=O	-	.	.	.	.	.	.
O=c1[nH]c(=S)n(-c2ccc(Br)cc2)c(O)c1C=Nc1ccc(N2CCOCC2)cc1	-	170	+	-	-	+	+
C=C(C)CC1(CC)C(=O)NC(=S)NC1=O	-	.	.	.	.	.	.
O=c1[nH]c(=O)n(Cc2ccccc2)c(O)c1/C=C1\C=Nc2ccccc21	-	-	-	-	?	.	.
CN(C)[C@@H]1C(=O)C(C(N)=O)=C(O)[C@@]2(O)C(=O)C3=C(O)c4c(O)cccc4[C@@](C)(O)[C@H]3C[C@@H]12	.	43	90	-	-59	.	.
CN1C(=O)C(=Cc2sc(=O)n(-c3ccccc3)c2N2CCCCC2)C(=O)N(C)C1=O	-	.	.	.	-46	.	.
O=c1[nH]c(=O)n(-c2ccccc2F)c(O)c1/C=C1\C=Nc2ccccc21	-	-	-	-	-	.	.
O=C1NC(=O)N(c2ccccc2)C(=O)/C1=C\c1ccc([N+](=O)[O-])o1	.	36	42	-	-	.	.
Cc1ccccc1N1C(=O)/C(=C/c2ccco2)C(=O)NC1=S	.	97	98	-	-	97	99
